Source: PubChem BioAssay

How the values were obtained:
[1] = tested on: Botulinum neurotoxin type F light chain protease (Clostridium botulinum); assay: Clostridium botulinum type F light chain protease inhibitors, microsphere substrate cleavage, validation (AID 588459); settings: multiplex microsphere protease substrate cleavage assay, flow cytometry; at 10 µM; active compounds read high
[2] = target: Botulinum neurotoxin type A (Clostridium botulinum) (UniProt P0DPI0); assay: BoNT/A light chain protease inhibitors, biochemical, multiplex microsphere flow cytometry, validation set (AID 588460); settings: at 10 µM, active compounds read high
Sequence of Botulinum neurotoxin type A (Clostridium botulinum) (P0DPI0 whole entry, looked up): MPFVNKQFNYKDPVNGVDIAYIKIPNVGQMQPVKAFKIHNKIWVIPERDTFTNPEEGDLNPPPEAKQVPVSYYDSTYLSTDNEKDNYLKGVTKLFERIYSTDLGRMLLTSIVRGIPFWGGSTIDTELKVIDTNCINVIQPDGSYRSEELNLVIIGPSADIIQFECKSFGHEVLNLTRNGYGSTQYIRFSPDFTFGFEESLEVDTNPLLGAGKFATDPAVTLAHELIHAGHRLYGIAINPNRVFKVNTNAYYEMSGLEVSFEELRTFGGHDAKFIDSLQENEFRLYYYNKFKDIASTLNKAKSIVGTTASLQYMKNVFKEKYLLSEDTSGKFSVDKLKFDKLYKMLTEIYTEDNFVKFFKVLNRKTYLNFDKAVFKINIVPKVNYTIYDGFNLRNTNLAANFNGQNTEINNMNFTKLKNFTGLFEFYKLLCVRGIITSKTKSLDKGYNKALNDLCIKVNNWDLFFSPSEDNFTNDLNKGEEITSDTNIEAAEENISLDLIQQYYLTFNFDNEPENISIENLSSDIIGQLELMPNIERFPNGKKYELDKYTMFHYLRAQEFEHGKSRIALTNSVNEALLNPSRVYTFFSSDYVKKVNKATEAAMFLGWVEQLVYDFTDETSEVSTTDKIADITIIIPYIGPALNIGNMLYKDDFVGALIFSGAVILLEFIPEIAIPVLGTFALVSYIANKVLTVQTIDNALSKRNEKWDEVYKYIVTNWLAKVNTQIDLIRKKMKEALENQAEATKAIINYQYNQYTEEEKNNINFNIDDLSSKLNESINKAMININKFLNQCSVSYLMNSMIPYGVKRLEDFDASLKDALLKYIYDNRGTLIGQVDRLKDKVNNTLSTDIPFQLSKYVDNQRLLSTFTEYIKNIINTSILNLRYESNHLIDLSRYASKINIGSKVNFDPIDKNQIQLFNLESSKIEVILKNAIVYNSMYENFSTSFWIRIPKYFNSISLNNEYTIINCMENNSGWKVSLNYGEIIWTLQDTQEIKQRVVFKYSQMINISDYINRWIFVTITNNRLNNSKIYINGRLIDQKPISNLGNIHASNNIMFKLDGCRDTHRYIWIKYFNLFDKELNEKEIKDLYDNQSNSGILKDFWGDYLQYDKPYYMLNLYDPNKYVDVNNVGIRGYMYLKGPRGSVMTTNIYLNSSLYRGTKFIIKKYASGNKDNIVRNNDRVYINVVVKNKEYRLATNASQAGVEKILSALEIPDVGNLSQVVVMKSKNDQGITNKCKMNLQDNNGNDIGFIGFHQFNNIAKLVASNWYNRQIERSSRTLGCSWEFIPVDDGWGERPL

[3] = target: Lethal factor (Bacillus anthracis) (UniProt P15917); assay: Bacillus anthracis lethal factor inhibition, microsphere flow cytometry protease assay, validation at 10 µM (AID 588461); settings: multiplex microsphere protease cleavage assay, active compounds read high
Sequence of Lethal factor (Bacillus anthracis) (P15917 whole entry, looked up): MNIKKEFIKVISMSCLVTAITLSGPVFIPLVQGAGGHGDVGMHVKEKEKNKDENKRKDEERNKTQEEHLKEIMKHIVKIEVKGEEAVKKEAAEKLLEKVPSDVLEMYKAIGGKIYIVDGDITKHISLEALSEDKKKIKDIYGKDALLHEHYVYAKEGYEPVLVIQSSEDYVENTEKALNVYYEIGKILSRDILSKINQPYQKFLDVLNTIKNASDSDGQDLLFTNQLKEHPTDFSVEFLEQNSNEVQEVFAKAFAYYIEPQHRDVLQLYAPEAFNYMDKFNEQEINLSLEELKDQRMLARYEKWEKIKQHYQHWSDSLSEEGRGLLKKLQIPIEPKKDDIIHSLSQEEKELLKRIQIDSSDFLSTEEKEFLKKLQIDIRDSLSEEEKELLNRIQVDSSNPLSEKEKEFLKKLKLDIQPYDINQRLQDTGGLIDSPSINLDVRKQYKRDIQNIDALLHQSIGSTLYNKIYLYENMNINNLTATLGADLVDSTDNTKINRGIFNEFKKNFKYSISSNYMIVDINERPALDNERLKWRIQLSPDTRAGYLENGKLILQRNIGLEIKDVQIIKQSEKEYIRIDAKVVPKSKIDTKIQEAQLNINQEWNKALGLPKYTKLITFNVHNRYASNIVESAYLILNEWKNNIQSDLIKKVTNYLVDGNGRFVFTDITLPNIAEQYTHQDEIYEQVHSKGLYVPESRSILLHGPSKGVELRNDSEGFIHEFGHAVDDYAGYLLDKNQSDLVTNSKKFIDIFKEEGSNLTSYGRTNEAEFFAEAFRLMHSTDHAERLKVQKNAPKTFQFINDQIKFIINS

Measured: inhibition

COc1ccc(C=O)c(OC)c1
inactive: [1] -0.3% | [2] -0.5% | [3] 0.2%

COc1ccccc1CCn1cnc2c3cc(C)ccc3n(C)c2c1=O
inactive: [1] -0.5% | [2] -1% | [3] -9.2%

CCCCCC(O)c1cccc(OCc2ccc3ccccc3n2)c1 (configuration not stated)
inactive: [1] 0.9% | [2] 0.6% | [3] -0.8%

COc1ccc(CCN(C)CCCC(C#N)(c2cc(OC)c(OC)c(OC)c2)C(C)C)cc1OC (configuration not stated)
inactive: [1] 5.3% | [2] 1.8% | [3] 6.4%

O=C(c1ccc(-c2ccccc2)c(F)c1)C1CCCN(C(=O)c2cncs2)C1 (configuration not stated)
inactive: [1] 0.6% | [2] 0.5% | [3] 1.6%

CCCCCC#CCC#CCC#CCC#CCCCC(=O)O
inactive: [1] 5.7% | [2] -0.6% | [3] -1.6%

Cc1ccc(Nc2ncccc2C(=O)O)cc1C
inactive: [1] 0.8% | [2] -0.2% | [3] -6.3%

CCS(=O)(=O)CCn1c([N+](=O)[O-])cnc1C
inactive: [1] 2.2% | [2] 0.7% | [3] 3.7%

CC(=O)NC1C(OCc2ccccc2)OC(COC(C)=O)C(OC(C)=O)C1OC(C)=O (configuration not stated)
inactive: [1] -1.4% | [2] -1.9% | [3] -2.2%

Cc1ccc2[nH]c3c(c2c1)CCNC3=O
inactive: [1] -0.6% | [2] -0.5% | [3] -6.6%

CCOC(=O)c1c(O)c2c([nH]c1=O)CCCC2
inactive: [1] 2.3% | [2] -1.4% | [3] -3.9%

CC(C)CC(=O)NC(NC(=O)CC(C)C)c1cccc([N+](=O)[O-])c1
inactive: [1] 1.7% | [2] -0.3% | [3] 3.9%

O=C(COc1ccc2c(-c3ccccc3)cc(=O)oc2c1)NCc1cccs1
inactive: [1] -0.2% | [2] -0.1% | [3] -6%

COC(=O)c1[nH]c2ccccc2c1NC(=O)CN1CCN(C/C=C/c2ccccc2)CC1
inactive: [1] -2.6% | [2] -1.4% | [3] -4.7%

COc1ccc2c(c1)CC[C@@H]1[C@@H]2CC[C@]2(C)C(=O)CC[C@@H]12
inactive: [1] -4% | [2] -1.5% | [3] -5%

COCCOC(=O)C1=C(N)OC2=C(C(=O)CCC2)C1c1cccnc1 (configuration not stated)
inactive: [1] -3.2% | [2] 0% | [3] -0.9%

O=C(O)C1CCN(C(=O)COc2ccc3c4c(c(=O)oc3c2)CCC4)CC1
inactive: [1] 3% | [2] -1.1% | [3] 2.5%

Cc1ccc2[nH]c(=O)c(Cc3ccccc3)c(O)c2c1
inactive: [1] 0.6% | [2] -0.4% | [3] 2.6%

Cn1cc(CN2CCN(CCO)CC2)c(-c2ccc(Oc3ccccc3)cc2)n1
inactive: [1] 2.6% | [2] 0.5% | [3] -1.5%

CC1CCN(C(=O)Oc2ccccc2)CC1
inactive: [1] -2.4% | [2] -1.5% | [3] 3.8%

COC(=O)c1cc(-c2ccc(OC)c(OC)c2)on1
inactive: [1] 6.2% | [2] 1.7% | [3] 0.1%

Cn1cnc2c1c(=O)n(CC(O)CO)c(=O)n2C (configuration not stated)
inactive: [1] -0.3% | [2] 0% | [3] -1.4%

CSCCC1NC2(C(=O)Nc3ccc(Cl)cc32)[C@@H]2C(=O)N(C3CCCC3)C(=O)[C@H]12 (some centres not stated)
inactive: [1] 0.8% | [2] -1.4% | [3] -11.2%

COc1ccc2c(c1OC)C(C1c3c(cc4c(c3OC)OCO4)CCN1C)OC2=O (configuration not stated)
inactive: [1] 1.6% | [2] -0.7% | [3] 3.5%

O=C1CCc2cc(OCCCCc3nnnn3C3CCCCC3)ccc2N1
inactive: [1] -0.2% | [2] -0.9% | [3] -5.5%

COc1ccc(Cl)cc1C(=O)NCCc1ccc(S(=O)(=O)NC(=O)NC2CCCCC2)cc1
inactive: [1] -1.1% | [2] -1.6% | [3] -9.4%

Cc1ccccc1OCC(O)CN1CCN(C)CC1 (configuration not stated)
inactive: [1] 1% | [2] -0.4% | [3] -2.2%

COc1ccc(CNCCC(c2ccc(F)cc2)c2ccc(OC(C)C)cc2)cc1OC (configuration not stated)
inactive: [1] -0.6% | [2] -2% | [3] 8.2%

c1ccc2c3c(c(CN4CCCCC4)cc2c1)COC3
inactive: [1] 5.7% | [2] -1% | [3] 0.6%
